AC50 and outcome data for 15 compounds are collected here from PubChem BioAssay (EPA / NIEHS).

Results filed as inconclusive are left out. Calls of active or inactive are those of the source. How the source made its calls: active means hit-call score of the fitted dose curve at least 0.9, where 1 is the maximum; inconclusive means response in the unintended direction; inactive means score below 0.9.

Sequence of human Serotonin, 5-Hydroxytryptamine Receptor 7 (5HT7), HTR7 (gene 3363) (P34969 whole entry, looked up): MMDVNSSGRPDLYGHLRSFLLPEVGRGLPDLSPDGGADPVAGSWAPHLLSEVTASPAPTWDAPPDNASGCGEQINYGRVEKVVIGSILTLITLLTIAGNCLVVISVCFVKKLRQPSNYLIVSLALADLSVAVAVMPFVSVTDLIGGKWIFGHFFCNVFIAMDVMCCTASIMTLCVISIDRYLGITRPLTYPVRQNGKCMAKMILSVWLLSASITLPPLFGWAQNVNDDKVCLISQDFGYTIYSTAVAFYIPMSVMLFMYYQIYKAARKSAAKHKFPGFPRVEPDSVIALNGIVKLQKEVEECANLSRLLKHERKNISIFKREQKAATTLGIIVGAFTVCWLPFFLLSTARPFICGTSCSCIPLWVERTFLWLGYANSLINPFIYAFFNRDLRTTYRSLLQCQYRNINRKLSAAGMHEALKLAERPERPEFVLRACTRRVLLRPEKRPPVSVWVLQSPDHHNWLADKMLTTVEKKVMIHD

This experiment concerns the target human Serotonin, 5-Hydroxytryptamine Receptor 7 (5HT7), HTR7 (gene 3363) (UniProt P34969). The experiment can be described thus: NVS_GPCR_h5HT7: NovaScreen (NVS) G Protein-Coupled Receptor Assay for human Serotonin, 5-Hydroxytryptamine Receptor 7 (5HT7) (AID 2283255). The protocol:
NVS_GPCR_h5HT7 is a biochemical, single-readout assay that uses extracted gene-proteins from CHO in a cell-free assay. Measurements were taken 1 hour after chemical dosing in a 96-well plate.NVS_GPCR_h5HT7 is one of one assay component(s) measured or calculated from the NVS_GPCR_h5HT7 assay. It is designed to make measurements of radioligand binding, a form of binding reporter, as detected with scintillation counting signals by Filter-based radiodetection technology.Data from the assay component NVS_GPCR_h5HT7 was analyzed into 1 assay endpoint. This assay endpoint, NVS_GPCR_h5HT7, was analyzed in the positive analysis fitting direction relative to DMSO as the negative control and baseline of activity. Using a type of binding reporter, loss-of-signal activity can be used to understand changes in the binding as they relate to the gene HTR7. Furthermore, this assay endpoint can be referred to as a primary readout, because the performed assay has only produced 1 assay endpoint. To generalize the intended target to other relatable targets, this assay endpoint is annotated to the gpcr intended target family, where the subfamily is rhodopsin-like receptor.
Binding assays used specific radioligands (tritiated, iodinated) with non-radioactive competitive displacement ligands in agonist or antagonist protocols (as indicated) and various reference compounds and inhibitors to titrate specific binding to receptors and transporters. Most enzyme assays (CYPs, kinases, phosphatases, proteases, HDACs) used recombinant protein and specific substrates (fluorescence mostly, some colorimetric and radioactive) and inhibitors, followed by a biochemical separation of substrate and product. All assays for the biochemical HTS were initially run in duplicate at a single concentration (10 uM for CYP450 assays and 25 uM for all others). […] Each assay was run with positive and negative controls, and concurrent controls on every plate. The follow-up (secondary) screen tested active chemical-pairs in concentration series, as well as a few additional assays not tested in the primary screen, some selected negative inactives, and several cases re-run in the concentration series for confirmatory purposes.
Broadly, the AC50 is the concentration giving half of the maximal activity seen. As to `O=C(O)Cc1cc(I)c(Oc2cc(I)c(O)c(I)c2)c(I)c1`, the AC50 was 5.26 µM (active).
Take `CC(=O)NC1(c2cccc(F)c2)CCN(CC[C@@]2(c3ccc(Cl)c(Cl)c3)CN(c3ccccc3)C(=O)CO2)CC1`: the AC50 is 20.8 µM (active).
On the same count and under the same terms, for `CC#C[C@]1(O)CC[C@H]2[C@@H]3CCC4=CC(=O)CCC4=C3[C@@H](c3ccc(N(C)C)cc3)C[C@@]21C` the value was 23.7 µM (active).
Take `CCC(=C(c1ccc(O)cc1)c1ccc(OCCN(C)C)cc1)c1ccccc1`: the AC50 is 5.49 µM (active).
With `CC[C@H](c1ccc(O)cc1)[C@@H](CC)c1ccc(O)cc1`, the result was inactive.
As for `CN1CCN(c2ccccc2/C=C2\SCCN(c3ccc(Cl)c(Cl)c3)C2=O)CC1`, the AC50 is 0.0142 µM (active).
As for `O=C(OCCOCCOC(=O)c1ccccc1)c1ccccc1`, the AC50 was 8.96 µM (active).
As for `CCN(CC)CCNc1ccc(CNC=O)c2sc3ccc(OC)cc3c(=O)c12`, the result was inactive.
`CCCOc1sc(C(=O)N2CCC(c3cc(CN)ccc3F)CC2)c(C)c1Br`: the AC50 was 5.09 µM (active).
Regarding `Cc1oc(-c2ccccc2)nc1CCOc1ccc(C[C@H](Nc2ccccc2C(=O)c2ccccc2)C(=O)O)cc1`, the compound was classed as inactive.
`CCCCCCCCCCCCc1ccccc1S(=O)(=O)O`: the AC50 was 7.69 µM (active).
As for `O=[N+]([O-])c1ccc(O)cc1`, the call was inactive.
The same measure, in the same setting: next, `NC(=O)N1C(=O)C(C(=O)c2cc(Cl)cs2)c2cc(F)c(Cl)cc21` (stereo not given): “inactive”; `Oc1cccc(O)c1`: “inactive”.
As for `NC(=O)N(O)[C@@H]1C=C[C@H](Oc2cccc(Oc3ccc(F)cc3)c2)C1`, the AC50 is 12.8 µM (active).
